Counter-ions that a name gives are not always drawn. Values without a mark were called inactive.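 How the source made its calls: for the amine columns active = adjusted P below 0.05 in both replicates with a change the same way and a mean fold change under 0.8 or over 1.25; inactive = the rest.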
The compounds below were run on Klebsiella aerogenes DSM 30053 (assay: fold change of Cadaverine concentration vs plate DMSO controls (fold change (ratio)); higher = more amine produced, active = hit call of the paper (significant change in both replicates, either direction)). Details: incubation time: 27 h, anaerobic, 37 °C.
In short: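 Anaerobic mGAM cultures of four gut bacterial strains were grown at 37 °C for 27 h in 80 µL wells, starting at OD 0.1 before 1:1 dilution. Compounds were at 20 µM final (sweeteners 50 µM). Whole cultures were extracted with cold acetonitrile/methanol containing 0.1% formic acid and centrifuged. Amines were quantified by LC–triple-quadrupole MS (dynamic MRM) against external calibration curves and drift-corrected within batch. Each value is the fold change versus plate DMSO controls, averaged over 2 biological replicates.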

Row | Structure (SMILES) | fold change of Cadaverine concentration
1 | CC(N)(Cc1ccc(O)c(O)c1)C(=O)O (centres undefined) [(L) Methyldopa] (20 µM) | 1.07
2 | CN[C@@H]1[C@H](O[C@H]2[C@H](O[C@H]3[C@H](O)[C@@H](O)[C@H](N=C(N)N)[C@@H](O)[C@@H]3N=C(N)N)O[C@@H](C)[C@]2(O)C=O)O[C@@H](CO)[C@H](O)[C@H]1O [Streptomycin sulfate] (20 µM) | 0.977
3 | CCOC(=O)c1ccc(OC(=O)CCCCCNC(=N)N)cc1 [Gabexate mesilate] (20 µM) | 1.04
4 | NS(=O)(=O)c1cc(C(=O)O)c(NCc2ccco2)cc1Cl [Furosemide] (20 µM) | 0.988
5 | CC(C)(Oc1ccc(Cl)cc1)C(=O)O [Clofibric acid] (20 µM) | 0.982
6 | Cc1ccc(C(C)NC(=O)[C@@H](NC(=O)OC(C)C)C(C)C)cc1 (some centres undefined) (20 µM) | 1.02
7 | COC(c1ccccc1)(c1ccccc1)[C@H](Oc1nc(C)cc(C)n1)C(=O)O [Ambrisentan] (20 µM) | 0.997
8 | CN1CCN(CCCN2c3ccccc3Sc3ccc(C(F)(F)F)cc32)CC1 [Trifluoperazine dihydrochloride] (20 µM) | 1.03
9 | C[N+](C)(CCOc1ccccc1)Cc1ccccc1.O=C([O-])c1cc2ccccc2cc1O [Bephenium hydroxynaphthoate] (20 µM) | 0.992
10 | c1ccc2cc3c(ccc4ccccc43)cc2c1 [Benz[a]anthracene] (20 µM) | 1.17
11 | C[C@H]1C[C@H]2[C@@H]3CCC4=CC(=O)C=C[C@]4(C)[C@@]3(F)[C@@H](O)C[C@]2(C)[C@@]1(O)C(=O)CO [Betamethasone] (20 µM) | 1.02
12 | NC[C@H]1O[C@H](O[C@H]2[C@H](O[C@@H]3O[C@H](CO)[C@@H](O)[C@H]3O)[C@@H](O)[C@H](N)C[C@@H]2N)[C@H](N)[C@@H](O)[C@@H]1O [Ribostamycin sulfate salt] (20 µM) | 0.994
13 | CCOC(=O)C1=C[C@]2(CC)CCCN3CCc4c(n1c1ccccc41)[C@@H]32 [Vinpocetine] (20 µM) | 1.02
14 | CCOC1O[C@H]([C@@H](COCc2ccccc2)OCc2ccccc2)[C@H](OCc2ccccc2)[C@H]1O (some centres undefined) [Tribenoside] (20 µM) | 0.987
15 | NCCCC[C@H](N[C@@H](CCc1ccccc1)C(=O)O)C(=O)N1CCC[C@H]1C(=O)O [Lisinopril] (20 µM) | 1.02
16 | CC(C)(C)NC[C@H](O)c1ccc(O)c(CO)c1 [Levalbuterol hydrochloride] (20 µM) | 0.994
17 | O=C(CCCl)NCc1ccccc1 [Beclamide] (20 µM) | 0.996
18 | Cc1onc(-c2ccccc2Cl)c1C(=O)N[C@@H]1C(=O)N2[C@@H]1SC(C)(C)[C@@H]2C(=O)O [Cloxacillin sodium salt] (20 µM) | 1.02
19 | CCN1CCCC1CNC(=O)c1cc(S(N)(=O)=O)ccc1OC (centres undefined) [Sulpiride] (20 µM) | 0.991
20 | CCOc1ccc(NC(N)=O)cc1 [(4-Ethoxyphenyl)urea] (50 µM) | 1.01

Row | Structure (SMILES) | fold change of Cadaverine concentration
21 | O=C1OC(CN2CCOCC2)CN1/N=C/c1ccc([N+](=O)[O-])o1 (centres undefined) [Furaltadone hydrochloride] (20 µM) | 1.01
22 | Cc1cc(N)c2ccccc2[n+]1CCCCCCCCCC[n+]1c(C)cc(N)c2ccccc21 [Dequalinium dichloride] (20 µM) | 1.01
23 | Cc1ccc(C(=O)c2ccc(CC(=O)O)n2C)cc1 [Tolmetin sodium salt dihydrate] (20 µM) | 1
24 | CCCSc1nc(N[C@@H]2C[C@H]2c2ccc(F)c(F)c2)c2nnn([C@@H]3C[C@H](OCCO)[C@@H](O)[C@H]3O)c2n1 [Ticagrelor] (20 µM) | 1.01
25 | CNc1ncnc2c1ncn2[C@@H]1O[C@H](CO)[C@@H](O)[C@H]1O [N6-methyladenosine] (20 µM) | 1
26 | Cc1c(N(C)CS(=O)(=O)O)c(=O)n(-c2ccccc2)n1C [Dipyrone sodium salt] (20 µM) | 1.02
27 | CN(c1nccc(=O)[nH]1)C1CCN(c2nc3ccccc3n2Cc2ccc(F)cc2)CC1 [Mizolastine] (20 µM) | 0.982
28 | CC(CN(C)C)C(C)(O)Cc1ccc(Cl)cc1 (centres undefined) [Clobutinol hydrochloride] (20 µM) | 0.988
29 | Oc1c(Cl)cc(Cl)c2cccnc12 [Chloroxine] (20 µM) | 1.01
30 | CC(=O)OCC(=O)[C@@]1(O)CC[C@H]2[C@@H]3CCC4=CC(=O)CC[C@]4(C)[C@@]3(F)[C@@H](O)C[C@@]21C [Fludrocortisone acetate] (20 µM) | 1
31 | CC1=C(C(=O)O)N2C(=O)[C@@H](NC(=O)[C@H](N)c3ccc(O)cc3)[C@H]2SC1 [Cefadroxil] (20 µM) | 0.996
32 | OC[C@H]1O[C@@](CO)(O[C@H]2O[C@H](CO)[C@@H](O)[C@H](O)[C@H]2O)[C@@H](O)[C@@H]1O [Sucrose] (50 µM) | 1.05
33 | CCN(CC)CCOC(=O)C(c1ccccc1)C1CCCCC1 (centres undefined) [Drofenine hydrochloride] (20 µM) | 0.992
34 | CN(C)CCCN1c2ccccc2Sc2ccccc21 [Promazine hydrochloride] (20 µM) | 0.983
35 | CCc1cccc(CC)c1NC(=O)CN(CC(=O)O)CC(=O)O [Etifenin] (20 µM) | 1.02
36 | CC(Cc1cccc(C(F)(F)F)c1)NCCOC(=O)c1ccccc1 (centres undefined) [Benfluorex] (20 µM) | 0.99
37 | Cn1c(=O)c2c(ncn2C)n(C)c1=O [Caffeine] (20 µM) | 0.987
38 | O=c1[nH]c(=O)n([C@H]2C[C@H](O)[C@@H](CO)O2)cc1C(F)(F)F [Trifluridine] (20 µM) | 0.975
39 | CCOC(=O)NNc1nncc2ccccc12 [Todralazine hydrochloride] (20 µM) | 1.01
